Screening results deposited in PubChem by several laboratories.
Sampled rows, rich in hits. Any-hit rate of the full collection: about 4.2%.
esBAF inh – inhibitors of esBAF chromatin remodeling in mouse ES cells; Bmi1-luciferase knock-in reporter, 24 h; 100% = twice the neutral-well signal; reporter increase, % at 12.5 µM; actives 2% (n = 350,000); in the data active = activation above about 40%; inconclusive = no clear call, values can overlap the other calls;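 also: 0% = median of the plate's neutral control wells and 100% = double that signal; a rise in the Bmi1 reporter signal indicates esBAF inhibition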
GAA850 FXN act – activators of GAA850 frataxin (FXN) promoter. HEK293 lucGAA850 FXN promoter luciferase reporter, 24 h; percent of 10 µM SAHA response. activation, % at 6 µM. actives 0.56% (n = 360,000);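 active = activation above the average of all compounds screened plus 3 SD, cutoff fixed separately per campaign, cut at about 7.5% in these data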;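 also: 0% = DMSO wells and 100% = 10 µM SAHA wells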
MITF act – increases MITF-driven TRPM1 promoter luciferase signal | SK-MEL-5 TRPM1-promoter luciferase, 24 h; % of positive control, neutral wells = 0 | activation, % at 12.5 µM | actives 0.75% (n = 300,000) | AID 588334;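 active = mean activation of at least 80% with every replicate also reaching 80%; inconclusive = mean reaches 80% but some replicate falls short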;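 also: 0% = neutral control wells and 100% = parthenolide positive control wells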
AHR act – human AHR activation | P35869 | AHR-responsive luciferase reporter cells, luminescence | activation, % at 5 µM | actives 2.5% (n = 320,000); in the data active = activation above about 47%;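 also: 0% = vehicle wells and 100% = reference agonist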
Wnt bcat act – Wnt/beta-catenin pathway activation. Wnt/beta-catenin reporter cell assay, activator, plate reader. actives 1.2% (n = 300,000). activation, % at 9.35 µM. AID 743398; in the data active = activation above about 30%, passing the limit was not always enough; inconclusive = no clear call, values can overlap the other calls;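 also: 0% = neutral control wells and 100% = positive control wells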
GAA30 counter – counter-screen for GAA850 frataxin promoter activators: GAA30 promoter activation. shares compounds with GAA850 FXN act. HEK293 lucGAA30 FXN promoter luciferase, 24 h; DMSO = 0%, 5 µM ipriflavone = 100%. activation, % at 6 µM. actives 66% (n = 1,900). AID 588350;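 active = mean activation above the mean of solvent-only control wells plus 3 SD, cut at about 22% in these data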;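 also: counterscreen of GAA850 promoter hits where activity marks nonselective or luminescence artifacts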
FXN GAA850 conf – GAA850 FXN promoter activation confirmation | HEK293 lucGAA850 FXN promoter luciferase reporter, 24 h; 100% = activation by SAHA | activation, % at 6 µM | actives 86% (n = 1,900) | shares compounds with GAA850 FXN act;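 active = mean activation above a set limit taken from the primary screen, cut at about 8% in these data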;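 also: 0% = DMSO wells and 100% = 10 µM SAHA wells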
An asterisk follows results filed as active; ? = inconclusive; nt = not tested or not shown.

SMILES	esBAF inh	GAA850 FXN act	MITF act	AHR act	Wnt bcat act	GAA30 counter	FXN GAA850 conf
CN(C)c1ccc(/C=C/c2nnnn2-c2ccccc2)cc1	nt	8.3*	25	8	nt	125*	38*
O=C(CCN1CCCCC1)NCC[C@H]1CC[C@H](NS(=O)(=O)c2cccc(F)c2)[C@@H](CO)O1	-2	nt	nt	nt	nt	nt	nt
C[C@@H]1CN([C@@H](C)CO)C(=O)Cc2cc(N(C)C)ccc2O[C@H]1CN(C)CC1CC1	-3	nt	nt	nt	nt	nt	nt
C[C@@H]1CN([C@@H](C)CO)C(=O)Cc2cc(NC(=O)Nc3ccc(F)cc3)ccc2O[C@@H]1CN(C)C(=O)Nc1ccc2c(c1)OCO2	2	nt	nt	nt	nt	nt	nt
C=CCSc1nnc(-c2cc3c(s2)-c2ccccc2CC3)o1	10	8.7*	18	66*	4	76*	28*
CC1=CC(=O)N(c2cccc3c(N4C(=O)C=C(C)C4=O)cccc23)C1=O	1	9.2*	-1	nt	-12	15	26*
C[C@H]1CN([C@@H](C)CO)C(=O)CCCn2nncc2CO[C@@H]1CN(C)C(=O)CCCN(C)C	0	nt	nt	nt	nt	nt	nt
Clc1nc(-c2cccnc2)nc2scc(-c3ccccc3)c12	nt	8.1*	42	68*	25	97*	31*
Cc1sc2ncnc(N/N=C/c3ccc(O)cc3)c2c1C	27	0	16	28	17	nt	nt
COc1ccccc1/C=C/C(=O)c1ccccc1	nt	7.6*	19	nt	19	87*	33*
CCCC(=O)Nc1ccc2c(c1)C(=O)N(C)C[C@@H](OC)[C@@H](C)CN(Cc1ccccc1)[C@@H](C)CO2	1	nt	nt	nt	nt	nt	nt
CNC(=O)c1ccc2snnc2c1	-8	-1	nt	1	-1	nt	nt
CSc1ccc(C2NC(=O)c3c(sc4c3CCN(C)C4)N2)cc1 (stereo unspecified)	2	0	8	22	-2	nt	nt
C[C@H]1CN([C@@H](C)CO)S(=O)(=O)c2ccc(C#CC(C)(C)O)cc2O[C@@H]1CN(C)C(=O)CC1CC1	4	nt	nt	nt	nt	nt	nt
CCCNC(=O)Nc1ccc2c(c1)OC[C@@H](C)N(C(=O)C1CCC1)C[C@H](C)[C@H](OC)CN(C)C2=O	-1	nt	nt	nt	nt	nt	nt
O=C(N/N=C/c1ccccn1)c1ccc(Cl)c(Cl)c1	-5	9.1*	-57	7	-2	-108	-30
CNC[C@@H]1OCCCC[C@@H](C)Oc2ccc(NS(=O)(=O)c3ccccc3)cc2C(=O)N([C@@H](C)CO)C[C@@H]1C	0	nt	nt	nt	nt	nt	nt
C[C@@H]1CN([C@H](C)CO)C(=O)c2cc(NC(=O)c3ccncc3)ccc2O[C@H]1CN(C)S(C)(=O)=O	-3	nt	nt	nt	nt	nt	nt
Nc1cnnc(N/N=C\c2ccccc2)c1Cl	28	3	38	24	-2	nt	nt
CCCC(CC)Sc1nc2c([nH]1)c(=S)n(C)c(=O)n2C (stereo unspecified)	-5	15*	-16	nt	-1	17	14*
C=CCc1cccc(CNc2ccc(S(=O)(=O)Nc3nccnc3OC)cc2)c1O	-6	-2	-7	2	-5	nt	nt
CCN1[C@@H]2c3ccc(-c4ccncc4)c(=O)n3C[C@@H]2[C@@H](CO)[C@@H]1C(=O)NCCc1cn(C)cn1	-5	nt	nt	nt	nt	nt	nt
Cc1cccc(N2C(=O)N3[C@H](c4ccc(Br)cc4)[C@@H]4C(=O)N(C(C)(C)C)C(=O)[C@@H]4[C@]3(Cc3ccc(Cl)cc3)C2=O)c1	4	10*	2	2	-4	18	17*
CC(C)C#Cc1ccc2c(c1)O[C@@H](CN(C)Cc1cncnc1)[C@@H](C)CN([C@H](C)CO)S2(=O)=O	5	nt	nt	nt	nt	nt	nt
CCCNC(=O)C[C@@H]1CC[C@H]2[C@@H](COc3ccc(NC(=O)CC)cc3C(=O)N2C)O1	-4	nt	nt	nt	nt	nt	nt
SMILES	esBAF inh	GAA850 FXN act	MITF act	AHR act	Wnt bcat act	GAA30 counter	FXN GAA850 conf
COC(=O)N/N=C/c1cn(Cc2ccc(F)cc2)c2ccccc12	nt	-1	nt	26	-4	nt	nt
Fc1cccc(-n2cc(-c3ccccc3)c3c(=S)nc[nH]c32)c1	2	7.9*	?	35	1	-12	19*
O=C1COc2ccc(C(=O)CCl)cc2N1	nt	9.8*	nt	5	-1	202*	-13
COCCCn1c(SCc2nc3ccccc3c(=O)[nH]2)nc2ccccc2c1=O	nt	1	-13	34	nt	nt	nt
Cc1cc(NC(=O)c2coc(=O)c(Br)c2)ccc1C(C)C	?	8.4*	nt	3	15	89*	50*
COc1ccc(NC(=O)c2oc3ccccc3c2NC(=O)C(C)(C)C)cc1	nt	0	13	-4	nt	nt	nt
Cc1nc(Nc2ccccc2Cl)sc1C(=O)Nc1ccccc1	nt	16*	10	-3	10	67*	21*
CCNc1ccc(N=Nc2c(C)n(C)n(-c3ccccc3)c2=O)cc1	nt	8.4*	2	37	2	29*	13*
O=C(/C=C/c1ccccc1[N+](=O)[O-])c1ccc(F)cc1	nt	8.5*	1	8	8	57*	25*
CCC(=O)Nc1cccc(NC(=S)NC(=O)c2cc3ccccc3o2)c1	nt	8.0*	61	9	16	106*	34*
COc1ccc(C(CC(=O)c2ccc(C)cc2)C(C#N)C#N)cc1OC (stereo unspecified)	nt	8.0*	-20	0	nt	39*	38*
COc1ccc(-c2nnc(Nc3nc4c(OC)cccc4s3)o2)c(OC)c1	23	9.0*	-17	26	16	19	23*
C[C@H]1CN([C@@H](C)CO)C(=O)Cc2cc(NC(=O)C3CC3)ccc2O[C@@H]1CN(C)C(=O)Nc1cccc2ccccc12	4	nt	nt	nt	nt	nt	nt
COc1ccc(/C=C2\SC(N3CCCCC3)=NC2=O)cc1OC	18	9.5*	6	13	8	29*	21*
O=C(C[C@@H]1C[C@H]2c3cc(NC(=O)C4CCOCC4)ccc3O[C@H]2[C@@H](CO)O1)NCc1cccc(F)c1	-6	nt	nt	nt	nt	nt	nt
Cc1ccc(Nc2ncccc2C(N)=O)cc1[N+](=O)[O-]	nt	10*	91*	2	70*	100*	27*
O=C(Cc1ccc(Br)cc1)NC1CCCCC1	29	1	32	7	20	nt	nt
Cc1ccc(S(=O)(=O)N[C@@H]2CC[C@H](CCn3cc(-c4ccccc4F)nn3)O[C@@H]2CO)cc1	9	nt	nt	nt	nt	nt	nt
O=[N+]([O-])c1ccc(Sc2cccc3cccnc23)cc1	46*	9.3*	6	0	10	83*	30*
Cc1nc2ccc(NC(=O)c3ccccc3)cc2s1	nt	4	59	-3	?	nt	nt
